Results: PubChem BioAssay (Tox21)
Where “and” joins values, the source holds several entries; their conditions need not be identical. Equal entries are not always repeated. Inconclusive results are not listed. The source holds several records for some structures; these can differ, active in one and inactive in another. Calls of active or inactive are those of the source. Unless noted, the call rests on the fitted dose curve; in most records, active means well fitted curve in the direction sought with a large enough effect in the repeat runs; inconclusive means weak or mixed curves; inactive means no such curve, though single readings can be large; an effect the other way counts as inactive or inconclusive.

Tests used:
[1] = qHTS assay to identify small molecule antagonists of the thyroid receptor (TR) signaling pathway - cell viability counter screen (AID 743064); further: nearly all actives have a fitted effect of over 50% in size; further: potency means the concentration at half of the fitted maximal effect
Method in brief: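 In-well cytotoxicity read by CellTiter-Fluor (30 min, 37 C) following 23.5 h exposure of GH3 cells bearing a TRE-luciferase sensor. Compounds were added alongside 1 nM (final) T3 to drive TR transactivation.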

[2] = qHTS assay to identify small molecule antagonists of the thyroid receptor (TR) signaling pathway (AID 743065); further: nearly all actives have a fitted effect of over 55% in size; further: potency means the concentration at half of the fitted maximal effect
Method in brief: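 GH3.TRE-Luc rat pituitary cells carrying two TR response elements driving luciferase were plated for 4 h, given compound plus 1 nM T3 (final), and incubated 23.5 h at 37 C. ONE-Glo luminescence measured reporter inhibition; CellTiter-Fluor fluorescence tracked cytotoxicity.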

[3] = tested on: thyroid hormone receptor (rat, GH3 cells); experiment: qHTS assay to identify small molecule agonists of the thyroid receptor (TR) signaling pathway (AID 743066; calls by dose curve)
[4] = molecular target: Estrogen receptor (Homo sapiens) (UniProt P03372); experiment: qHTS assay to identify small molecule antagonists of the estrogen receptor alpha (ER-alpha) signaling pathway (AID 743069; active means well fitted curve in the direction sought with a large enough effect in the signal ratio in the repeat runs, not every such curve was filed as active; the % refers to the signal ratio)
Method in brief: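 Screening used a UAS-driven beta-lactamase reporter integrated into HEK293 cells expressing ER-alpha, stimulated with 17beta-estradiol alongside test compounds over 18 hr at 37C; signal came from LiveBLAzer B/G FRET fluorescence.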

[5] = qHTS assay to identify small molecule antagonists of the estrogen receptor alpha (ER-alpha) signaling pathway - cell viability counter screen (AID 743074; calls by dose curve; further: nearly all actives have a fitted effect of over 45% in size)
[6] = molecular target: Estrogen receptor (Homo sapiens) (UniProt P03372); experiment: qHTS assay to identify small molecule agonists of the estrogen receptor alpha (ER-alpha) signaling pathway (AID 743075; calls by dose curve)
[7] = molecular target: Estrogen receptor (Homo sapiens) (UniProt P03372); experiment: qHTS assay to identify small molecule agonists of the estrogen receptor alpha (ER-alpha) signaling pathway using the BG1 cell line (AID 743079); further: nearly all actives have a fitted effect of over 20% in size
[8] = qHTS assay to identify small molecule antagonists of the estrogen receptor alpha (ER-alpha) signaling pathway using the BG1 cell line (AID 743080; calls by dose curve;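 further: BG1 cells stimulated with 17beta-estradiol alongside compound; nearly all actives have a fitted effect of over 25% in size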; further: potency means the concentration at half of the fitted maximal effect)
Method in brief: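 Quantitative HTS on the Tox21 10K library: BG1 cells with endogenous ER-alpha and ERE-luciferase reporter, 17beta-estradiol stimulation, 21.5 h compound exposure, luminescence endpoint with parallel fluorescence cytotoxicity counter-read.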

[9] = qHTS assay to identify small molecule antagonists of the estrogen receptor alpha (ER-alpha) signaling pathway using the BG1 cell line - cell viability counter screen (AID 743081);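 further: compound given together with 17beta-estradiol as the ER stimulus; nearly all actives have a fitted effect of over 45% in size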; further: potency means the concentration at half of the fitted maximal effect
Aromatase (Homo sapiens) = Aromatase (Homo sapiens) (UniProt P11511); experiment: qHTS assay to identify aromatase inhibitors (AID 743083); further: nearly all actives have a fitted effect of over 55% in size; further: potency means the concentration at half of the fitted maximal effect
[10] = qHTS assay to identify aromatase inhibitors - cell viability counter screen (AID 743084);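 further: cells stimulated with testosterone during compound exposure; nearly all actives have a fitted effect of over 55% in size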
[11] = molecular target: Aryl hydrocarbon receptor (Homo sapiens) (UniProt P35869); experiment: qHTS assay to identify small molecule that activate the aryl hydrocarbon receptor (AhR) signaling pathway (AID 743085);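 further: HG2L7.5c1 human HepG2 liver cells with stably integrated DRE-driven firefly reporter; series mostly up to about 70 µM; nearly all actives have a fitted effect of over 15% in size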
Method in brief: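 Luminescence (ONE-Glo) from a dioxin-responsive-element luciferase reporter in HG2L7.5c1 HepG2 cells after 24 hr compound exposure at 37C; viability measured by CellTiter-Fluor fluorescence beforehand.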

[12] = qHTS assay to identify small molecule that activate the aryl hydrocarbon receptor (AhR) signaling pathway - cell viability counter screen (AID 743086);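 further: HepG2 liver cells carrying the AhR DRE luciferase reporter; series mostly up to about 70 µM; nearly all actives have a fitted effect of over 45% in size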
Method in brief: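 HepG2-AhR-luc (HG2L7.5c1) cells, 4000/well, were preincubated 5 h at 37C, exposed to compound in qHTS format for 24 hr at 37C, then given CellTiter-Fluor for 30 min; viability was read as fluorescence in the reporter wells.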

[13] = molecular target: Peroxisome proliferator-activated receptor gamma (Homo sapiens) (UniProt P37231); experiment: qHTS assay to identify small molecule agonists of the peroxisome proliferator-activated receptor gamma (PPARg) signaling pathway (AID 743094; active means well fitted activation curve with a large enough effect in the signal ratio in the repeat runs, not every such curve was filed as active; the % refers to the signal ratio)
Method in brief: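 HEK293H PPARg-bla cells, 5 h settle at 37C/5% CO2; compound (DMSO) 17 h, 37C; B/G FRET substrate 1 h RT; fluorescence intensity read-out. qHTS format.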

[14] = qHTS assay to identify small molecule antagonists of the peroxisome proliferator-activated receptor gamma (PPARg) signaling pathway - cell viability counter screen (AID 743194); further: nearly all actives have a fitted effect of over 55% in size
Method in brief: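 PPARg-UAS-bla HEK293H cells were plated, rested 5 h at 37 C, then treated with compounds plus rosiglitazone (50 nM final) for 17 h at 37 C; viability was then read by CellTiter-Glo luminescence after 30 min at room temperature.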

[15] = qHTS assay for small molecule agonists of the antioxidant response element (ARE) signaling pathway (AID 743202; active means well fitted activation curve with a large enough effect in the signal ratio in the repeat runs, not every such curve was filed as active; the % refers to the signal ratio)
Method in brief: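 Steps: seed ARE-bla HepG2 cells (2,000/well); incubate 5 h at 37 C; add compounds by pin tool; incubate 16 h at 37 C; add FRET substrate; read fluorescence after 2 h at RT.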

[16] = qHTS assay for small molecule agonists of the antioxidant response element (ARE) signaling pathway - cell viability counter screen (AID 743203; calls by dose curve; further: nearly all actives have a fitted effect of over 55% in size; further: potency means the concentration at half of the fitted maximal effect)
Method in brief: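 Luminescence read-out (CellTiter-Glo, 30 min at room temperature) measured cell viability in the same wells as the ARE beta-lactamase reporter. HepG2 ARE-bla cells were treated with compounds for 16 hrs at 37C/5% CO2.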

[17] = qHTS assay for small molecule activators of the heat shock response signaling pathway - cell viability counter screen (AID 743209); further: nearly all actives have a fitted effect of over 50% in size
Method in brief: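 HSE-bla HeLa; 1500 cells/well; overnight 37 C, 5% CO2; compound 5 h 37 C; LiveBLAzer B/G substrate 2.5 h RT; CellTiter-Glo 30 min RT; luminescence.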

[18] = qHTS assay for small molecule activators of the heat shock response signaling pathway (AID 743210; active means well fitted activation curve with a large enough effect in the signal ratio in the repeat runs, with a control signal flat, not every such curve was filed as active; the % refers to the signal ratio;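 further: HeLa cells with beta-lactamase reporter driven by heat shock elements; series mostly up to about 63 µM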)
Method in brief: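 Activation of heat shock element-controlled beta-lactamase expression is measured in HeLa cells by LiveBLAzer FRET fluorescence, with compound exposure lasting 5 h at 37 C and substrate loading 2.5 h at room temperature.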

[19] = molecular target: Peroxisome proliferator-activated receptor gamma (Homo sapiens) (UniProt P37231); experiment: qHTS assay to identify small molecule antagonists of the peroxisome proliferator-activated receptor gamma (PPARg) signaling pathway (AID 743191; calls by dose curve; further: series mostly up to about 63 µM; nearly all actives have a fitted effect of over 30% in size)
Method in brief: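 GeneBLAzer PPARg UAS-bla HEK293H cells carrying a UAS-driven beta-lactamase reporter were plated at 3000 cells/well, preincubated 5 h at 37C, then given compound for 17 h at 37C; LiveBLAzer B/G FRET substrate was read after 1 h at room temperature.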

Measured: Potency

Aryl hydrocarbon receptor (Homo sapiens), sequence (P35869 whole entry, looked up): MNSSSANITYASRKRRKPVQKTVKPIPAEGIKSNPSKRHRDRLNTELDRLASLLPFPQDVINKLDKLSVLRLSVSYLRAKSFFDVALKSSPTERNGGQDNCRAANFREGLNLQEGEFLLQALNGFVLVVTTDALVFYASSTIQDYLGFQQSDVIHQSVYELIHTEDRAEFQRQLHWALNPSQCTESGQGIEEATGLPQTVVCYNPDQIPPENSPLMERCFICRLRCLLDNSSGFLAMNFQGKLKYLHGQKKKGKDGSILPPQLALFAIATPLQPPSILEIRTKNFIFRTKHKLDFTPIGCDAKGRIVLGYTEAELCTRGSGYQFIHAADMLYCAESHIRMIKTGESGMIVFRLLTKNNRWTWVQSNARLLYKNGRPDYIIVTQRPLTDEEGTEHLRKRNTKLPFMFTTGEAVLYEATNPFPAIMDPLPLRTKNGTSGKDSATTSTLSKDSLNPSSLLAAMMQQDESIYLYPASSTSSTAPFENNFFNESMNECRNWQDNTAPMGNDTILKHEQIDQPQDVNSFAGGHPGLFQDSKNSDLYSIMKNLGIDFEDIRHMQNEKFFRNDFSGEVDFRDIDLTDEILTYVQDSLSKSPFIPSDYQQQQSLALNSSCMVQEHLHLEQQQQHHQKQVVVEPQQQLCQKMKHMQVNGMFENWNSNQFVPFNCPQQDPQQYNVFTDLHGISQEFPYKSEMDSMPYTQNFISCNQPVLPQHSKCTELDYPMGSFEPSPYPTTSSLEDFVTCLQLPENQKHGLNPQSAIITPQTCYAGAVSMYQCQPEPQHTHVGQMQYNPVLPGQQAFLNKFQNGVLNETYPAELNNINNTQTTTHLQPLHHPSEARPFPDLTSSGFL
Aromatase (Homo sapiens), sequence (P11511 whole entry, looked up): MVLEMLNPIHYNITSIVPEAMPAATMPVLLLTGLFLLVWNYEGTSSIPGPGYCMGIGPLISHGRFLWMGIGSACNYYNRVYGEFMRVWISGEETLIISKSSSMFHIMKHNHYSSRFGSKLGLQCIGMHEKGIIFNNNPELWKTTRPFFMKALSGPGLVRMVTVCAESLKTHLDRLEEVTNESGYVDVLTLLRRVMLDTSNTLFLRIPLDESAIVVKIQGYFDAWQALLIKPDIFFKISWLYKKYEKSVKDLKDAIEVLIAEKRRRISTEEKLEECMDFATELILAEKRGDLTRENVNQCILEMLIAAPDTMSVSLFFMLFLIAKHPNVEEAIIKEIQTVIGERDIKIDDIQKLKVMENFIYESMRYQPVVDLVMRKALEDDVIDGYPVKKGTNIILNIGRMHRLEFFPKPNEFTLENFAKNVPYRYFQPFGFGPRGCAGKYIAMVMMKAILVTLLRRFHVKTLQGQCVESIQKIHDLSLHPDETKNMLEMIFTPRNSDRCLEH
Peroxisome proliferator-activated receptor gamma (Homo sapiens), sequence (P37231 whole entry, looked up): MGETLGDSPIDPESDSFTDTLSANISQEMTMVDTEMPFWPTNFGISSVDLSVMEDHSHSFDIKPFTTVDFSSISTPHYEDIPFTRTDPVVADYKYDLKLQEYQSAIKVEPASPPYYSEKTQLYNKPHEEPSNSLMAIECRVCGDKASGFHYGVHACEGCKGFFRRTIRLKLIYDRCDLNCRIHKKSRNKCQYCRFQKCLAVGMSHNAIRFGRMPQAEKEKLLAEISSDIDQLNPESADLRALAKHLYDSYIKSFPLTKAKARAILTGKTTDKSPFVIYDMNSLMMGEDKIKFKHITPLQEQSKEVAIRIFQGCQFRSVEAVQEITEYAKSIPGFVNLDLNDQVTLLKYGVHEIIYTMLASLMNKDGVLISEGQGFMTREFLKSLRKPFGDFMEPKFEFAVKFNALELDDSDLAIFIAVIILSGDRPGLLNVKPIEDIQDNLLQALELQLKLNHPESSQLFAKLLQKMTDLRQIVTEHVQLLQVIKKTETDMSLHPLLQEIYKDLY
Estrogen receptor (Homo sapiens), sequence (P03372 whole entry, looked up): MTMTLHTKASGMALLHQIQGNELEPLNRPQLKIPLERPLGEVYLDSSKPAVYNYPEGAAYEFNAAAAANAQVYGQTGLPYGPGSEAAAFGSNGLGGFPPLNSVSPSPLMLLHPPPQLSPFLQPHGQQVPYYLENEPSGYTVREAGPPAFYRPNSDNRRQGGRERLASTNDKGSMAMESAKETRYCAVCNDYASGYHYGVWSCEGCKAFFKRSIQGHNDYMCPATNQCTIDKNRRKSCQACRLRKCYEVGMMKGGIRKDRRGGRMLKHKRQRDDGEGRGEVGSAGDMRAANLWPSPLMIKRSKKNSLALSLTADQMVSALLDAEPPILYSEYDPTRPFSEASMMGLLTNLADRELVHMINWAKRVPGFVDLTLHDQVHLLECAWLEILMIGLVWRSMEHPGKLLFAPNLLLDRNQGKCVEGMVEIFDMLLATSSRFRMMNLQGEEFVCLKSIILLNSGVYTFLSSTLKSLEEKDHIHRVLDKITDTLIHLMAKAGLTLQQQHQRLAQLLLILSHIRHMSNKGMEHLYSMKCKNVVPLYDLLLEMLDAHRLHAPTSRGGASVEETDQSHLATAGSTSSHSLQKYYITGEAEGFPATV

CCC(C)(Oc1ccc(C2(c3ccc(OC(C)(CC)C(=O)O)cc3)CCCCC2)cc1)C(=O)O (stereo unspecified)
not listed: [19]
inactive: all other assays above

C=CS(=O)(=O)O
inactive: all assays above

CC(C)(O)CCC(C)(C)O
not listed: [19]
inactive: all other assays above

OCC(CO)N[C@H]1C[C@](O)(CO)[C@@H](O)[C@H](O)[C@H]1O
not listed: [15] | [19]
inactive: all other assays above

Clc1ccc2c(c1)C(N1CCNCC1)=Nc1ccccc1O2
active: [1] 30.6 µM | [2] 29.8 µM and 30.6 µM | [8] 11.9 µM
inactive and 54.5 µM (active): [9]
54.5 µM (active) and inactive: [16]
inactive and 17.2 µM (active): Aromatase (Homo sapiens)
not listed: [14] | [15] | [18]
inactive: all other assays above

CCN(CC)C(=O)Nc1ccc(OCC(O)CNC(C)(C)C)c(C(C)=O)c1 (stereo unspecified)
not listed: [8] | [19]
inactive: all other assays above
